In PubChem BioAssay one finds composite z-score, z-score and composite Z-score data, which are given here for five molecules.

Activity calls are given as the source filed them.

The subject of experiment [1] is Human papillomavirus type 1a protein E7 (residues 44-93). As to the kind of experiment: HPV1a E7 fragment binders on microarrays, primary screen, biochemical, small-molecule microarray, residues 44-93, 635 nm fluorescence (AID 1108).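 Further: E7 fragment applied at 1 µg/mL in TBST for 1 h at 4 C; score combines spot fluorescence with its signal to noise ratio.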 As to conditions: small-molecule microarray binding, fluorescence 635 nm; higher = more signal.
A short description of experiment [2]: modulators of HCV replicon luciferase signal, primary screen, HCV replication inhibitor project, Huh7 cells, luciferase reporter (AID 1109).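 Further: huh7 hepatoma cells harbouring a luciferase neomycin HCV replicon reporter; luciferase luminescence as measure of HCV replicon replication; test concentration not given here.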 As to conditions: 48 h, higher = more signal. For orientation: A replicon is a self-replicating genome or part of one, used to study replication in cells.
Experiment [3] addresses Left-right determination factor 2 (Homo sapiens) (UniProt O00292). As to the kind of experiment: LEFTY2 binders on small-molecule microarrays, primary screen, biochemical, small-molecule microarray, 635 nm fluorescence scan (AID 1110). Conditions: LEFTY2 binding, higher = more signal.
For experiment [4], the target named is Calmodulin-1 (Homo sapiens) (UniProt P0DP23). Nature of the experiment: CALM1 binders on microarrays, EGTA buffer, profiling panel, biochemical, small-molecule microarray, Cy5-labelled CALM1 (AID 1111).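 Further: labelled calmodulin applied in Tris saline Tween buffer holding calcium plus EGTA and DTT.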 Conditions: Cy5-CALM1 binding fluorescence, higher = more signal.
For experiment [5] the target is unchanged. As to the kind of experiment: calcium-bound CALM1 binders on microarrays, profiling panel, artefact control for SMM control-protein annotation, biochemical, small-molecule microarray, Cy5-labelled CALM1, plus calcium (AID 1112).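 Further: score merges spot fluorescence with signal to noise from triplicate slides.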 As to conditions: Cy5-CALM1 binding fluorescence, higher = more signal.
Experiment [6] can be described thus: small-molecule microarray binders of probe aWnt5a, primary screen, biochemical, biotinylated probe, 635/667 nm fluorescence (AID 1113).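 Further: score merges 667 nm fluorescence intensity with signal-to-noise per printed feature.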 As to conditions: higher = more signal.
Experiment [7] is described as follows: small-molecule microarray binders of probe aShh, primary screen, biochemical, biotinylated probe, 635/667 nm fluorescence (AID 1114).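 Further: probe is biotin-labelled aShh protein from a stem cell growth factor screen; measures binding of labelled protein to compounds printed on the slide; score merges feature fluorescence at 667 nm with signal-to-noise.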 As to conditions: higher = more signal.
Experiment [8] is described as follows: small-molecule microarray binders of probe aNog, primary screen, biochemical, biotinylated probe, 635/667 nm fluorescence (AID 1115).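 Further: probe is biotinylated aNog protein used at 0.15 µg/mL for 1 h at 4 C; z-score combines 667 nm fluorescence of each spot with its signal to noise.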 Conditions: higher = more signal.
Experiment [9] concerns the target Torsin-1A-interacting protein 1 (Homo sapiens) (UniProt Q5JTV8). As to the kind of experiment: LAP1 binders from COS7 cell lysate, primary screen, small-molecule microarray, 635/667 nm fluorescence (AID 1116). As to conditions: COS7-hLAP1 lysate binding, 635 nm fluorescence, higher = more signal.
Experiment [10] concerns the target Alpha-bungarotoxin (Bungarus multicinctus) (UniProt P60615). As to the kind of experiment: alpha-bungarotoxin binders on microarray, profiling panel, artefact control for SMM control protein annotation, biochemical, small-molecule microarray, Alexa647 label, 635/667 nm fluorescence (AID 1117). Conditions: alpha-BTX-A647 binding fluorescence, higher = more signal.

Another experiment has as its target Albumin (Bos taurus) (UniProt P02769). Nature of the experiment: bovine serum albumin binders on microarray, profiling panel, artefact control for SMM control protein annotation, biochemical, small-molecule microarray, Alexa647 label, 635/667 nm fluorescence (AID 1118).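 Further: score merges 667 nm emission intensity and signal-to-noise per printed compound spot.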 As to conditions: BSA-A647 binding, fluorescence 635 nm, higher = more signal.
Experiment [11] can be described thus: small-molecule microarray binders of probe aXIP, primary screen, biochemical, NeuroSMM set, 635/667 nm fluorescence (AID 1119).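 Further: probe is the protein aXip251-270 applied at 1 µg/mL to compound-printed slides; binding of probe to printed compounds measured as 667 nm fluorescence plus signal to noise.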 As to conditions: higher = more signal, called active from +8 up or from −8 down.
Experiment [12] can be described thus: small-molecule binders of probe aNOTCH3, primary screen, biochemical, small-molecule microarray, 635/667 nm fluorescence (AID 1120).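 Further: probe is a biotin-tagged antibody raised against NOTCH3 rather than NOTCH3 protein; score merges spot fluorescence near 667 nm with spot signal to noise.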 Conditions: higher = more signal.
The nature of experiment [13]: small-molecule binders of probe aNOTCH2, primary screen, biochemical, small-molecule microarray, 635/667 nm fluorescence (AID 1121).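 Further: score merges feature fluorescence read at 667 nm with its signal to noise.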 Conditions: higher = more signal.
Experiment [14] deals with Carbonic anhydrase 2 (Homo sapiens) (UniProt P00918). As to the kind of experiment: CAII small-molecule binders, profiling panel, biochemical, small-molecule microarray, Alexa647-labelled CAII (AID 1122). Conditions: CAII-A647 binding fluorescence, higher = more signal.
Experiment [15] in a line: COS7 lysate on small-molecule microarray, probe aHis, 635 nm (AID 1123).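 Further: z-score combines 667nm fluorescence intensity with signal-to-noise per printed compound spot.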 Conditions: COS7 cell lysate, fluorescence, higher = more signal.
Experiment [16] in a line: compound binding in COS7 lysate, probe aLAP1, primary screen, cell lysate, small-molecule microarray (AID 1124).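 Further: lysate comes from COS7 cells expressing LAP1 and is applied at 0.3 µg/mL; score merges spot fluorescence near 667 nm with signal-to-noise over triplicate slides.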 As to conditions: probe aLAP1, fluorescence, higher = more signal.
Another experiment concerns Sam68 (KHDRBS1). Nature of the experiment: Sam68 small-molecule binders, primary screen, biochemical, small-molecule microarray, 635 nm fluorescence (AID 1125).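 Further: score merges 667 nm channel intensity with signal to noise over triplicate slides.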 Conditions: small-molecule microarray binding, higher = more signal.
Experiment [17] concerns Chordin-like protein 2 (CHRDL2). Nature of the experiment: CHRDL2 small-molecule binders, primary screen, biochemical, small-molecule microarray, 635 nm fluorescence (AID 1126).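 Further: printed compound slides probed with Chrdl2 protein at 4 µg/mL for 1 h at 4 C; score merges 667 nm emission intensity with signal to noise over three replicate slides.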 Conditions: small-molecule microarray binding, fluorescence 635 nm; higher = more signal.
Experiment [18] concerns the target Concanavalin-A (Canavalia ensiformis) (UniProt P02866). As to the kind of experiment: ConA small-molecule binders, primary screen, artefact control for SMM control protein annotation, biochemical, small-molecule microarray, Alexa647 label, 635 nm (AID 1127).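 Further: z combines 667 nm emission intensity with signal-to-noise across three replicate slides.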 Conditions: ConA-A647 binding fluorescence, higher = more signal.

Alpha-bungarotoxin (Bungarus multicinctus), sequence (P60615 whole entry, looked up): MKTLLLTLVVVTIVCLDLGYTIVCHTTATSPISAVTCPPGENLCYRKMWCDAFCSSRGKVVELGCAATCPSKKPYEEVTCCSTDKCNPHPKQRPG
Concanavalin-A (Canavalia ensiformis), sequence (P02866 whole entry, looked up): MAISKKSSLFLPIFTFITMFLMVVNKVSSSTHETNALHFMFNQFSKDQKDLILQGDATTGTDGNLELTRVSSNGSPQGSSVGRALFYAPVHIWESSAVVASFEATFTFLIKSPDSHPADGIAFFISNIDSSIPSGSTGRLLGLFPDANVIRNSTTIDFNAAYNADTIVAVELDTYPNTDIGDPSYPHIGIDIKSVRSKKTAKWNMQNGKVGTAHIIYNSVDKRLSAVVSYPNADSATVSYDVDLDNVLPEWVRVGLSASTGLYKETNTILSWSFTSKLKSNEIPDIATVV
Albumin (Bos taurus), sequence (P02769 whole entry, looked up): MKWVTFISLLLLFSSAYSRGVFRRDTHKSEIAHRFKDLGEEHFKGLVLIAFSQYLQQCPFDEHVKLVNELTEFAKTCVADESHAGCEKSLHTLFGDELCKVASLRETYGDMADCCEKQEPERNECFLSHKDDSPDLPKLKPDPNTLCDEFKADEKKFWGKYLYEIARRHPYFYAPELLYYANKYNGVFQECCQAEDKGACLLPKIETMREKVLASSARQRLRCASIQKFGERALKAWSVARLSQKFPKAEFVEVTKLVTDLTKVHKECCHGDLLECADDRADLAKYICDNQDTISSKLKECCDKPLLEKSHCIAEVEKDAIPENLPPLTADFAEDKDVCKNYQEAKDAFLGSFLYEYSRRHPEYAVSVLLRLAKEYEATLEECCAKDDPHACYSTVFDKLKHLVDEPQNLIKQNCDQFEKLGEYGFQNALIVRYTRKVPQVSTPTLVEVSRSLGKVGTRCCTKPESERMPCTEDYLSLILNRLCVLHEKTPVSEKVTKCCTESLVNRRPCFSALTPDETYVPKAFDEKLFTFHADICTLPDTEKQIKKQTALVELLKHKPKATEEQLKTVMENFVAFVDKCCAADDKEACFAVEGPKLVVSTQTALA
Left-right determination factor 2 (Homo sapiens), sequence (O00292 whole entry, looked up): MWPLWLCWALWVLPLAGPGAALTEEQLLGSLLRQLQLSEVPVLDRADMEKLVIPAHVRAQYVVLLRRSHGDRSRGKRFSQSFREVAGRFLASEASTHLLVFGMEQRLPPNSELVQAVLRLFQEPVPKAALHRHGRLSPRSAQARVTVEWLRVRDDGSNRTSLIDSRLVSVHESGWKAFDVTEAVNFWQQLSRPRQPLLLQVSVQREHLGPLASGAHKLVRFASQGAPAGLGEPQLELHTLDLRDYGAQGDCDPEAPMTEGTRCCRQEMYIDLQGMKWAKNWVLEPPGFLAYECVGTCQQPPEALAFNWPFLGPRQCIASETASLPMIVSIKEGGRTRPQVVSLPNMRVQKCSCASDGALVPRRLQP
Torsin-1A-interacting protein 1 (Homo sapiens), sequence (Q5JTV8 whole entry, looked up): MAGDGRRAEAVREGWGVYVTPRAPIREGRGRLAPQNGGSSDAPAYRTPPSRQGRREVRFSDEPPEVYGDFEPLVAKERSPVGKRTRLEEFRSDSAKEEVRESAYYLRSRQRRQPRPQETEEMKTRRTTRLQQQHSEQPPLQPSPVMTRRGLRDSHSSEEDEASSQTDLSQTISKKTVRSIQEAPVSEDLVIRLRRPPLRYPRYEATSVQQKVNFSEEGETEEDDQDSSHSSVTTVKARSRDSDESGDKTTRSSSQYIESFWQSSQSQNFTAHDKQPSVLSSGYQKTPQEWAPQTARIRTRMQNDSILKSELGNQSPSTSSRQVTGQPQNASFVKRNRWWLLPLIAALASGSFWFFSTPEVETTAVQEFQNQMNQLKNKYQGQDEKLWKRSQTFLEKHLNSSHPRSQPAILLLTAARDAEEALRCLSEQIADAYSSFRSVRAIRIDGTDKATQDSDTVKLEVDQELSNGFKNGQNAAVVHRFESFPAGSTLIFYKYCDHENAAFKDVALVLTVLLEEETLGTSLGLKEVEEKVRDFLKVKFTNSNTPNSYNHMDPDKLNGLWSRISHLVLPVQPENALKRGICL

In the case of `COC(=O)[C@@]1(Cc2ccc(F)cc2)[C@H]2c3cc(C(=O)N(C)C)n(Cc4c(CO)[nH]cc(C)c4=O)c3C[C@H]2CN1C(=O)c1ccccc1`, the composite z-score in experiment [1] was -0.275; in experiment [3] it was -0.104; in [4], 0.263; in experiment [5], -0.184; in experiment [6], 0.0375; in experiment [7], 0.649. Also, the composite z-score in experiment [8] was 1.38; in [9], 1.16; in experiment [10] it was 0.0084; with Albumin (Bos taurus), 0.569; in experiment [12], 0.26; in experiment [13], 0.224. Also, the composite z-score in experiment [14] is 0.866; in experiment [15], 0.816; in [16], 1.41; in the experiment on Sam68 (KHDRBS1), -0.279; in experiment [17], 0.146; in experiment [18], -0.189. In addition, the z-score in experiment [2] was -0.573. The composite Z-score in experiment [11] was 0.266 (inactive).
As for `CCCCCN1CC=CC23O[C@@H]4/C=C\CCC(C)OC(=O)C4[C@H]2C(=O)N(CCCCCCO)[C@@H]3C1=O` (stereo not given in full), the composite z-score in experiment [1] was 0.342; in experiment [3], -0.78; in experiment [4], -0.384; in experiment [5] it was 0.369; in experiment [6], -0.202; in [7] it was -0.0146. Also, the composite z-score in experiment [8] is -0.12; in experiment [9] it was 0.171; in [10] it was -0.267; with Albumin (Bos taurus), 0.548; in experiment [12], -0.311; in experiment [13], -0.164. The composite z-score in [14] is 0.781; in experiment [15], 0.84; in experiment [16], 1.57; in the experiment with Sam68 (KHDRBS1), 0.623; in experiment [17] it was -0.41; in [18] it was -0.296. Also, in experiment [2], the z-score worked out at 0.499. The composite Z-score in experiment [11] is 0.928 (inactive).
Turning to `C=CCC(OC(C)=O)[C@@H]1[C@@H](N(Cc2ccc(-c3cccc(C(F)(F)F)c3)o2)C(=O)Cc2ccc(OC)cc2)c2cc(OCCCO)ccc2N1C(=O)Cc1ccc2ccccc2c1` (stereo not given in full), the composite z-score in experiment [1] is -0.763; in [3], -0.429; in [4], -0.472; in experiment [5] it was -0.427; in experiment [6], -0.0383; in experiment [7], -0.206. Also, the composite z-score in experiment [8] was -0.463; in [9] it was -0.33; in experiment [10], 0.553; in the experiment with Albumin (Bos taurus), 0.315; in experiment [12] it was -0.158; in experiment [13] it was -0.14. In addition, the composite z-score in [14] was -0.121; in experiment [15] it was 0.631; in experiment [16], -0.31; with Sam68 (KHDRBS1), -0.0204; in experiment [17] it was -0.0929; in experiment [18], -0.0477. This molecule displayed a z-score in [2] of 0.685. The composite Z-score in [11] is -0.0998 (inactive).
As to `C[C@@]12COC[C@]13C=C(Br)[C@H](C2)[C@@]1(CO1)C3=O`, the composite z-score in experiment [1] is -2.3; in experiment [3] it was -0.777; in [4], -0.66; in experiment [5], -0.691; in experiment [6] it was -0.176; in experiment [7], -0.214. The composite z-score in [8] is -0.256; in [9] it was -1.17; in experiment [10] it was -0.455; with Albumin (Bos taurus) it was -0.717; in [12] it was -0.315; in experiment [13], -0.124. Besides, the composite z-score in experiment [14] is -0.643; in experiment [15], -0.47; in [16], 0; in the experiment with Sam68 (KHDRBS1), -1.91; in [17] it was -0.211; in [18], -0.858. Also, in experiment [2], the z-score was -2.64. Besides, the composite Z-score in experiment [11] was 0.112 (inactive).
Take `C#C[C@@H](CC)O[Si](C#CCCCC#N)(C(C)C)C(C)C`: the composite z-score in [1] is 0.294; in experiment [3], 0.0737; in experiment [4], -0.442; in experiment [5], -0.104; in [6], -0.139; in experiment [7] it was 0.0483. For the same molecule, the composite z-score in experiment [8] was -0.121; in experiment [9], 0.372; in experiment [10], -0.275; with Albumin (Bos taurus) it was 0.202; in experiment [12] it was -0.0391; in experiment [13], -0.174. In addition, the composite z-score is 0.797 in [14]; 1.59 in experiment [15]; -0.252 in experiment [16]; 0.441 with Sam68 (KHDRBS1); 0.106 in [17]; -0.193 in experiment [18]. Also, the z-score in [2] is -0.923. In experiment [11], the composite Z-score was -0.608 (inactive).
